APP transl inh – APP translation inhibition. SH-SY5Y APP 5'UTR-luciferase reporter, luminescence. inhibition, % at 2 µM. 190,000 tested, 0.82% active;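 active means inhibition above a set limit, derived from the sample mean plus 3 SD, cut at about 45% in these data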
KLF5 inhibitor – suppresses KLF5 promoter-driven expression; 290,000 tested, 0.23% active; inhibition, % at 5 µM; DLD-1 KLF5 promoter-luciferase reporter, luminescence;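 active means inhibition above a per-plate limit of that plate's mean compound inhibition plus 3 SD, cut at about 60% in these data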;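 further: higher means less KLF5 promoter-driven luciferase light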
IEC-6 tox – counter-screen for KLF5 inhibitors: cytotoxicity in IEC-6 cells. IEC-6 cytotoxicity, luminescence viability. inhibition, % at 5 µM. 290,000 tested, 0.78% active; in the data active means inhibition above about 22%
Ba/F3 V617F tox – reduce viability of Ba/F3 cells dependent on JAK2V617F; Ba/F3 EpoR-JAK2V617F viability, ATP luminescence; 220,000 tested, 1.1% active; AID 1446; inhibition, % at 5.6 µM;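 active means inhibition above the campaign mean plus 3 SD over all tested compounds, cut at about 24% in these data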;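 further: cytokine-independent growth of Ba/F3 cells driven by EpoR plus mutant JAK2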
BaF3 tox – parental Ba/F3 viability inhibition as JAK2V617F counter-screen | inhibition, % at 5.6 µM | CellTiter-Glo ATP luminescence | 220,000 tested, 1.1% active | AID 1486;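 active means inhibition above a per-campaign cutoff, the mean inhibition of all tested compounds plus 3 SD, cut at about 27% in these data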
Hits are given with their value; 0 = inactive; - = no result given. In the library only some 1.9% were active in any assay of this set; here they are far more common.

SMILES	APP transl inh	KLF5 inhibitor	IEC-6 tox	Ba/F3 V617F tox	BaF3 tox
CCn1c(=O)c2cc(C(=O)NCCOC)sc2c2ccccc21	-	0	0	-	-
Nc1c(Cl)ncnc1N/N=C/c1cccnc1	-	0	0	0	0
CCCn1c(CN(Cc2ccccc2)Cc2ccccc2)nc2c1c(=O)n(C)c(=O)n2C	0	0	0	0	0
COc1ccccc1N=C(C)C1=C(O)CC(c2ccccc2)CC1=O (stereo not given)	91.6	0	0	0	0
CC(=O)Nc1cccc(C(=O)/C=C/c2ccc(/C=C/C(=O)c3cccc(NC(C)=O)c3)cc2)c1	92.4	0	0	0	0
Cc1ccc2nc(/C(C#N)=C\c3ccc([N+](=O)[O-])o3)[nH]c2c1	0	0	0	0	0
COc1ccc(/C=N/NC(=O)c2nc(-c3ccccc3)n(-c3ccccc3)n2)c(O)c1	49.3	0	0	0	0
COc1cc(C(=O)N2CCN(c3ccc(C)cc3C)CC2)cc(OC)c1OC	76.1	0	42.5	36.8	44.1
COc1ccc(CCN2CCC(Nc3nc4ccccc4n3Cc3ccc(F)cc3)CC2)cc1	0	0	0	75	41
OC(COC(c1ccccc1)c1ccccc1)CN1CCOCC1 (stereo not given)	0	0	0	0	81
Cc1cccc(N(C(=O)C(F)(F)F)C(C(=O)NC2CCCCC2)c2cccs2)c1 (stereo not given)	0	0	0	0	0
COc1ccc(Cc2nnc(NC(=O)c3ccc(OC)c(OC)c3)s2)cc1	-	0	0	-	-
Cc1ccc(Nc2c(-c3ccccn3)nc3cc(C)ccn23)cc1	60	0	0	0	0
Cc1ccc(S(=O)(=O)/N=C2/C=C(Sc3ncn[nH]3)C(=O)c3ccccc32)c(C)c1	65.5	0	0	53.8	0
O=C(COC(=O)C12CC3CC(CC(C3)C1)C2)Nc1ccccc1F	0	0	0	0	0
CC1=CC(C)C2COC(c3ccc[n+](C)c3)C1C2C (stereo not given)	0	0	0	35.1	39.8
COC(=O)c1ccc(CSc2nnc(Nc3ccccc3OC)s2)o1	0	0	0	0	41
CC1CCCCN1S(=O)(=O)c1ccc(S(=O)(=O)N(Cc2ccccc2)Cc2ccco2)cc1 (stereo not given)	58	0	0	0	0
Cc1ccc(N=Cc2cc(Cl)cc(Cl)c2O)nc1	0	0	0	0	0
CC1CCC(C(C)C)C(OC(=O)Cn2c(-c3ccc(Br)cc3)[n+](C)c3ccccc32)C1 (stereo not given)	0	0	0	101.1	86.8
Cc1cccc(OCC(=O)O/N=C(\N)c2ccncc2)c1	-	0	0	-	-
Cc1cc(F)c(F)c(C(=O)N2CCOCC2)c1Cl	0	0	0	0	0
NC(N)=NC(N)=Nc1cccc2ccccc12	-	0	0	0	0
CC(=O)/C=C/n1c(=S)oc2ccccc21	87	0	0	0	0
CC1(C)CC2(CCO1)OC(=O)CC2C(=O)Nc1ccccc1Cl (stereo not given)	0	0	0	0	90
SMILES	APP transl inh	KLF5 inhibitor	IEC-6 tox	Ba/F3 V617F tox	BaF3 tox
CC1CCC(C(C)C)C(OC(=O)COC(=O)c2ccc(N)cc2)C1 (stereo not given)	0	0	0	0	0
Cc1c(NC(N)=O)c(=O)n(-c2ccccc2)n1C	0	0	0	0	80
COc1ccc(-n2cc(-c3ccc(OC(F)F)cc3)[n+]3c2CCCCC3)cc1	0	0	0	72	64
COCCCN1C(=O)CS/C1=N\S(=O)(=O)c1ccccc1	-	0	0	0	0
CC(C)(C)C(=O)N1CCN(c2ncnc3scc(-c4ccccc4)c23)CC1	-	0	0	-	-
Cc1nc(CCNC(=O)C2CCC(=O)N(Cc3cccc(F)c3)C2)sc1C (stereo not given)	-	0	0	-	-
Cc1cc(-c2ccccc2)nc2[n+]1CCN2C	0	0	0	68	62
CCC(C)(C)c1ccc(OCCCC[n+]2cccc(C)c2)c(C(C)(C)CC)c1	0	0	0	101	87
CC[N+]1=C(C)C(C)(C)c2cc(C)ccc21	0	0	0	64.5	72.2
COc1ccccc1OCCSc1nc2ccccc2n1CC(O)CO (stereo not given)	-	0	0	-	-
CC(OC(=O)c1cccc(-n2cnnn2)c1)C(=O)N(C)c1ccccc1 (stereo not given)	-	0	0	-	-
Cc1ccc(Nc2ncc(C(=O)NCCCN3CCN(C)CC3)c3ccccc23)cc1Cl	0	0	0	65.2	64.1
Cc1nc2ccccc2n1CC(O)COc1ccc(Br)cc1 (stereo not given)	0	0	0	0	0
CC(C)(C)c1cc(C(=O)N/N=C/c2ccccc2O)n(-c2ccccc2)n1	66.0	0	0	0	0
O=C1CC(Sc2nnc(-c3ccccc3O)o2)C(=O)N1c1ccccc1 (stereo not given)	0	0	0	0	0
C#CC(=O)N(c1cccc(OC)c1)C(C(=O)NC1CCCC1)c1cccs1 (stereo not given)	0	0	100	101	80
C=CCNc1nc2c(c(=O)n(C)c(=O)n2C)n1CCCCCC	0	0	0	40	55

Compound activity from PubChem.
